This is part of a sample that, as a whole, favours compounds with a hit. Of some 83,000 tested, about 20% had one in any assay.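 Activity criterion: percent growth below 10, measured after cells in 96-well plates were exposed to a single compound concentration for 48 hours.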 Unmarked numbers belong to inactive results. Active and inactive are the calls of the source.
The compounds below were run on HL-60(TB) leukemia (assay: NCI-60 one-dose screen, 48 h (100 = growth as untreated, 0 = no growth, -100 = all killed)). Details: 10 µM unless noted.
`COc1ccc(/C=C2\SC(=Nc3cc(C)on3)NC2=O)cc1` gave a growth of 94.6%.
`N/C(=N\c1nc2c(Cl)cccc2s1)C(Cl)(Cl)Cl` gave a growth of 25.5%.
`COc1ccccc1/C=C/C=N/NC1=NC2C(S1)N(C)C(=O)N2c1ccccc1` (centres undefined) was tested, and the growth was -25.7% (active).
In the case of `O=C(NCCCNc1cc(-c2cn(-c3ccccc3)nc2-c2cccc(O)c2)ccn1)Nc1cc(C(F)(F)F)cc(C(F)(F)F)c1`, the growth is reported as 71.9%.
Work on `NC(=O)c1c(NC(=O)c2cccc(C(F)(F)F)c2F)sc2c1CCC(=O)C2` yielded a growth of 15%.
`Cc1ccccc1Nc1nc(SC(C)C)nc(-c2ccccc2)c1C#N` showed a growth of 94.1%.
`O=C(N/N=C/c1ccc(Cl)s1)c1[nH]c2ccc(Br)cc2c1-c1ccccc1` was tested, and the growth was -44.1% (active).
`Clc1ccc(-c2csc(N/N=C/c3nc4ccccc4n3C3CC3)n2)cc1` gave a growth of 107%.
Compound `Cc1ccc2c(c1)C13C(=C2Br)CCCN1C(=O)c1ccccc13` (centres undefined) has a growth of 68.2%.
For `Brc1cc(-c2cc(-c3ccc4c(c3)OCCO4)[nH]n2)cs1`, the growth was 24%.
In the case of `CCCCCCNC(=O)Oc1ccc(/C(=C(\C)c2ccc(Cl)cc2)c2ccc(OCCN(C)C)cc2)cc1`, the growth is reported as -8.4% (active).
In the case of `CC(=O)Nc1cc(N2CCOCC2)c2nc(NC(=O)c3[nH]c(C)c(Cl)c3Cl)sc2c1`, the growth is reported as 82.9%.
Work on `c1ccc(CNc2ncnc3ccc(-c4cnc5[nH]ncc5c4)cc23)cc1` yielded a growth of 63.8%.
In the case of `Cc1ccc(S(=O)(=O)N(CC[C@@H]2C[C@H]2c2cc3ccccc3o2)S(=O)(=O)c2ccc(C)cc2)cc1`, the growth is reported as 64.6%.
In the case of `CCn1c2ccc(/C=N/OCCCN(C)C)cc2c2cc(/C=N/OCCCN(C)C)ccc21`, the growth is reported as -36.9% (active).
`O=C1CCCc2nc(Nc3ccc(S(=O)(=O)Nc4ccc([N+](=O)[O-])cc4)cc3)ncc21` gave a growth of 110%.
Compound `COc1ccc(N2C(=O)c3cc(Cl)ccc3NC2SCc2ccccc2)cc1` (centres undefined) has a growth of 114%.
With `C#Cc1nc(C2=C(C)C(=O)/C(=N/OC(C)=O)C2)cs1` the growth was 20.4%.
`CCOC(=O)c1c(Nc2ccccc2)nn2c(-c3ccc(Cl)cc3)ccnc12` was tested, and the growth was 86.7%.
`Clc1cccc(/C=N/Nc2nc(N/N=C/c3cccc(Cl)c3)nc(N3CCCCC3)n2)c1` showed a growth of 97%.
With `COc1cc(-c2nn(C(C)(C)C)cc2-c2ccnc(NCCCNS(=O)(=O)c3ccc(F)cc3)n2)ccc1Cl` the growth was 101%.
In the case of `O=C1[C@@H]2Cc3c([nH]c4ccccc34)[C@H](c3c(Cl)cccc3Cl)N2C(=O)CN1C1CCN(CC2CCCCC2)CC1`, the growth is reported as -25.1% (active).
`CCn1c2ccc(/C=N/N(C)S(=O)(=O)CCN(C)C)cc2c2cc(/C=N/N(C)S(=O)(=O)CCN(C)C)ccc21` showed a growth of 42.5%.
With `CN(Cc1ccccc1)S(=O)(=O)/N=C1\NC(=O)NC1=C(Cl)Cl` the growth was -29.8% (active).
`C=C1CC[C@@H]2[C@]3(C)COC(c4ccccc4)O[C@@H]3CC[C@@]2(C)[C@@H]1C/C=C1/C(=O)OC[C@H]1O` (some centres undefined) was tested, and the growth was 48.9%.
With `N#C/C(=C\c1ccc2ccccc2c1)C(=O)Nc1sc2c(c1C#N)CCC2` the growth was 103%.
In the case of `C=C(C)[C@@H]1CC[C@]2(C)[C@H](CC=C3[C@@H]4CC(C)(C)CC[C@]4(C(=O)NCC#CCN4CCN(C)CC4)CC[C@]32C)[C@@]1(C)CCC#N`, the growth is reported as -47.9% (active).
`CC(=O)c1sc(Nc2cccc(Nc3nc(C)c(C)s3)c2)nc1C` was tested, and the growth was 34.2%.
For `O=C(NNc1nc2cc(F)cc(F)c2n2cccc12)c1ccncn1`, the growth was -7.85% (active).
`CCCN1C=C/C(=C\C(=O)n2ccc3ccccc32)c2ccccc21` showed a growth of 87.4%.
With `C/C(=C(\c1ccc(O)cc1)c1ccc(OCCN2CCCCCC2)cc1)c1ccc(Cl)cc1` the growth was -49.2% (active).
`Cc1ccc2c(n1)C(=O)C(Cl)=C(Nc1ccc(C(C)C)cc1)C2=O` was tested, and the growth was -0.278% (active).
Compound `N#Cc1nc(-c2ccccc2)oc1N1CC[C@@H](CO)C1` has a growth of 90.6%.
For `CCCCCCNC(=O)Oc1ccc(/C(=C(/C)c2ccc(OC)cc2)c2ccc(OCCN3CCCCCC3)cc2)cc1`, the growth was -0.81% (active).
With `CC(C)(C)c1ccc(C(=O)Nc2sc3c(c2C(N)=O)CC/C(=N\O)C3)cc1` the growth was 4.37% (active).
For `CCCCCCCCNC(=O)c1ccc(Cn2c(CCCC)nc3c(N)nc4ccccc4c32)cc1`, the growth was -57.6% (active).
Work on `O=C(CSc1nnc(-c2ccc3nc(-c4ccc(Cl)cc4)[nH]c3c2)o1)Nc1ccc(C(=O)/C=C/c2ccc(Cl)cc2)cc1` yielded a growth of 86%.
With `Cc1cn(-c2cc(NC(=O)c3cncc(C#Cc4cnc5ccc(OCCCS(C)(=O)=O)nn45)c3)cc(C(F)(F)F)c2)cn1` the growth was -6.15% (active).
Work on `Cn1cc2c(c1)-c1c(sc3nc(-c4ccc(NC(=O)Nc5cc(C(C)(C)C)on5)cc4)cn13)CC2` yielded a growth of 12.4%.

Source: PubChem BioAssay (NCI)
